m-calpain inh = inhibitors of pig calpain II. purified calpain II, fluorogenic peptide substrate, 30 min. inhibition, % at 16 µM. 0.37% of 220,000 active. AID 1236;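 active means inhibition above about 50%, limit read from the data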
H9c2 protect = modulators protecting cardiomyocytes from myocardial damage; protection from H2O2 cell death, % at 20 µM; AID 588492; 0.63% of 360,000 active; H9c2 cardiomyocytes, H2O2 injury protection, ATPLite, 2 h;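 active means compounds giving at least 50% protection of heart cells from peroxide-induced death in the single-dose screen, raw or plate-pattern-corrected value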
MIN6 prolif = induces beta-cell replication in MIN6 cells | 0.29% of 330,000 active | MIN6 cells proliferation, ATPlite luminescence, 48 h; cells starved in 0.2% serum; 100% = growth in 10% serum | proliferation, % at 10 µM | AID 2380;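 active means compounds whose signal lies at least 3.5 SD above the mean of all wells on their plate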
aDG glyco act = alpha-DG glycosylation activation | Pro5-aDG cells, alpha-DG glycosylation AlphaScreen (IIH6); 0% Pro5, 100% B10-LARGE cell signal | activation, % at 10 µM | 0.22% of 360,000 active;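 active means activation of at least 8% versus controls, or a plate z-score of at least 8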;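 further: Pro5 are CHO cells carrying HIG-tagged alpha-DG that lacks glycosylation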
TAG inh = triacylglycerol accumulation inhibition; H9c2 cells, Nile Red lipid (TAG) fluorescence; cells loaded with 200 µM oleic acid; inhibition, % at 12.5 µM; 0.66% of 230,000 active; AID 651582;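 active means pattern-corrected inhibition of lipid staining of at least 50% with the nuclear-stain viability signal not falling by more than 50%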
FAS TE block = inhibitors of human fatty acid synthase thioesterase domain; P49327; recombinant FAS-TE, OMFH fluorogenic substrate, fluorescence endpoint; inhibition, % at 15 µM; 0.67% of 360,000 active; AID 602261;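 active means compounds whose normalised, plate-corrected inhibition of enzyme fluorescence in the single-dose primary screen is 50% or more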
Hits are given with their value; n = inactive; x = not tested or not shown. Shown are actives, neighbours in structure and some others; about 2.3% of the full set was active somewhere.

SMILES	m-calpain inh	H9c2 protect	MIN6 prolif	aDG glyco act	TAG inh	FAS TE block
COc1ccc(OC)c(CCNC(=O)c2ccc(CS(=O)(=O)c3ccc(Br)cc3)o2)c1	n	n	n	n	n	n
O=C(N/N=C/c1ccc(O)cc1O)/C(=C/c1ccccc1)CCO	n	57	n	n	x	n
O=C(NCc1ccncc1)c1cc(S(=O)(=O)N2CCOCC2)c(Cl)cc1Cl	x	n	n	n	n	n
Cc1cccc2c1N(C)C(=O)C2=O	n	n	n	n	n	n
CN(C)CCOc1ccc(-c2c(-c3ccccc3)sc3ccccc23)cc1	x	n	n	n	58	n
CCCC(=O)Nc1cc2c(cc1C(=O)c1ccccc1)OCCO2	n	n	n	n	n	n
O=[N+]([O-])c1ccc(-c2nc(Nc3ccc(O)cc3)c3ccccc3n2)cc1	x	52	n	n	x	n
CC(=O)c1cccc(NC(=O)c2c(F)c(F)c(F)c(F)c2F)c1	51	n	n	n	x	n
Cc1c(N=Cc2cc(Br)cc(Br)c2O)cccc1C(=O)O	n	62	n	n	n	n
Cc1c(C(C)C)c(=O)n(-c2ccc(S(=O)(=O)NCc3ccccc3)cc2)n1C	n	n	n	8.4	n	n
CC1=C(C(=O)OCC(C)C)C23C(=O)c4ccccc4C2(O1)OC(N)=C3C#N (centres undefined)	59	n	n	n	x	n
O=C(Nc1ccc(F)cc1)Nc1nnc(Cc2ccccc2F)s1	x	n	n	n	n	n
COc1ccc(C(=O)c2c(N)sc3c2CCN(C)C3)cc1	x	n	8.0	n	x	n
NC(=O)C1=C(c2ccccc2)c2ccccc2C1=O	x	55	x	n	n	n
Cc1ccc(SCC(=O)OCC(=O)N(C)CC(=O)Nc2ccc(F)cc2)cc1C	x	n	n	n	n	n
Cc1noc(C)c1NC(=O)N(C)C[C@@H]1Oc2ccc(NS(=O)(=O)c3c(C)noc3C)cc2C(=O)N([C@H](C)CO)C[C@H]1C	x	n	n	n	n	n
CCOC(=O)N1CCN(S(=O)(=O)c2ccc(C(=O)NNc3nc4ccc(Cl)cc4s3)cc2)CC1	n	n	n	n	n	n
Cc1ccnc(Nc2nc3ccccc3o2)n1	133	n	n	n	n	n
O=C(O)COCC(=O)Nc1ccc(OCCc2ccccc2)cc1	x	n	n	n	n	n
O=C(NCCc1c[nH]c2ccccc12)C(=O)NCC(c1ccco1)N1CCN(c2ccccc2F)CC1 (centres undefined)	n	63	n	n	x	n
CCOC(=O)c1ccc(NC(=O)c2nc[nH]c2C(=O)NCCNC(=O)c2[nH]cnc2C(=O)Nc2ccc(C(=O)OCC)cc2)cc1	x	n	n	n	135	n
CC(CCC(=O)NN)C1CCC2C3CCC4CC(O)CCC4(C)C3CCC12C (centres undefined)	x	n	x	n	n	n
COc1cccc2oc3cc(C#CC4(O)CCCCC4)ccc3c(=O)c12	x	n	n	n	n	n
Cc1cccc(N(CC(=O)N/N=C/c2cc([N+](=O)[O-])ccc2Cl)S(C)(=O)=O)c1C	n	n	n	n	x	51
CC1=NN(c2nc3ccccc3[nH]2)C(=O)C1Cc1ccccc1 (centres undefined)	n	n	n	n	54	n
SMILES	m-calpain inh	H9c2 protect	MIN6 prolif	aDG glyco act	TAG inh	FAS TE block
CCN1C(=O)[C@H]2[C@@H](c3ccc(-c4ccccc4)cc3)N[C@@](C)(C(=O)OC)[C@H]2C1=O	x	n	n	n	n	n
O=C(CSc1ccccn1)C12CC3CC(CC(C3)C1)C2	51	n	n	n	x	n
CCn1c(=O)c(C(=O)NCc2ccccc2)c(O)c2ccccc21	x	n	n	n	x	n
O=C(c1ccc(Br)o1)N1CCN(c2ccc3nnc(-c4ccc(F)cc4)n3n2)CC1	n	52	n	n	n	n
Oc1ccc(/C=N/N2CCCCC2)cc1O	x	68.6	n	n	x	n
O=C(Nc1ccc(Cl)cc1)c1csc(-c2ccncc2)n1	n	n	n	n	n	n
Cc1ccc(C23CC4CC(CC(CN)(C4)C2)C3)cc1	n	n	x	9.5	n	n
O=[N+]([O-])c1ccc(S(=O)(=O)Nc2ccc(-c3csc(-c4ccccc4)n3)cc2)cc1	n	x	n	x	x	x
Cc1ccc(S(=O)(=O)N(C)c2ccc(C(=O)NCC(c3ccco3)N(C)C)cc2)cc1 (centres undefined)	x	n	n	n	n	n
COc1ccc(/C=C/C(=O)Nc2ccc3nc4n(c(=O)c3c2)CCCC4)cc1	n	n	n	n	n	n
NC(=O)c1nsc(C(=O)N(c2ccccc2)C(C(=O)NC2CCCC2)c2ccc3ncccc3c2)c1N (centres undefined)	x	62	n	n	x	n
CCOC(=O)/C(=N\O)C1=NC(C)(C)Cc2ccccc21	n	n	n	n	n	n
O=S(=O)(Nc1ccc(-c2cn3c(n2)SCC3)cc1)c1cc(F)ccc1F	x	n	x	n	n	n
CCN(CC(=O)Nc1cc(Cl)ccc1C)C(=O)CCc1nc2ccccc2c(=O)[nH]1	x	69	n	n	n	n
CCn1nc(C)c(CN2CCC(C(=O)Nc3cccc(-c4cccc(F)c4)c3)CC2)c1C	x	n	n	8.0	x	n
Cc1nc(SCc2nc3ccccc3[nH]2)c2oc3ccccc3c2n1	n	n	n	n	n	n
O=C1C(N2CCOCC2)=Cc2cccc3cccc1c23	x	n	x	n	n	n
CC(C)n1c(O)c(N=Nc2ccc(Cl)nn2)c2ccccc21	n	65	n	n	x	n
C/C(=N\NC(=O)CO/N=C(\C)c1cccs1)c1ccc(N)cc1	n	n	n	n	n	n
Cc1cccc(NC(=O)c2nc[nH]c2C(=O)NCCCCNC(=O)c2[nH]cnc2C(=O)Nc2cccc(C)c2)c1	x	56	n	n	78	n
CCCCn1c(=O)[nH]c(=O)c2c1nc(-c1cc(Br)c(OCC)c(OC)c1)n2C	x	n	n	n	x	n
O=C(NCc1ccco1)c1cccc(Nc2nc3ccc(Br)cc3[nH]2)c1	82	n	n	n	n	n
O=C(c1ccc(-c2nnc(-c3ccccc3)o2)cc1)N1CCCCCC1	60	n	n	n	n	n
O=C(Nc1ccc(Cl)cc1)N1CCN(c2ccc3nnc(-c4ccc(F)cc4)n3n2)CC1	n	53	n	n	x	n
COc1ccc(-c2cc(C#N)nc(N3CCN(C)CC3)n2)cc1	n	n	n	n	x	n
